# Data reported in the supplement of paper PMC9254222.
# The full ranking holds about 1,100 compounds; the median of “Renilla luciferase signal (cell health) relative to plate median” is about 0.97, and the highest 2% start at about 1.6. The sample holds the highest values, similar compounds and a random draw of the others, so the mix is not that of the screen.
# Test system: HEK293T (UBE3A T485A transfected, BAR Wnt reporter)
# Assay: Renilla luciferase signal (cell health) relative to plate median (fold (linear ratio)); higher = higher Renilla signal
# Settings: 24 h
# Procedure, shortened: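 HEK293T cells were grown in DMEM with 10% FBS at 37°C and 5% CO2, at 4500 cells/well in white 384-well plates. They were transfected with a BAR firefly luciferase Wnt reporter, TK-Renilla and an expression plasmid using Fugene 6. Four hours later, robots dosed the chemicals at 0.01–100 uM for 24 h, followed by Dual-Glo luciferase readout. Wnt activity (firefly/Renilla ratio) and cell health (raw Renilla) were median-centred per plate, averaged over four biological replicates.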
Compound,Renilla luciferase signal (concentration: 0.01 uM),Renilla luciferase signal (concentration: 0.1 uM),Renilla luciferase signal (concentration: 1 uM),Renilla luciferase signal (concentration: 10 uM),Renilla luciferase signal (concentration: 100 uM)
NC(=O)N(O)[C@@H]1C=C[C@H](Oc2cccc(Oc3ccc(F)cc3)c2)C1,–,1.08,0.968,1.14,0.801
NC(=O)N/N=C/c1ccc([N+](=O)[O-])o1 [Nitrofurazone],–,1.03,1.13,1.44,0.334
CCCCN1C(=O)[C@@H]([C@H](O)C2CCCCC2)NC(=O)C12CCN(Cc1ccc(Oc3ccc(C(=O)O)cc3)cc1)CC2.Cl [Aplaviroc hydrochloride],–,0.995,1.01,1.04,2.23
O=C(O)c1ccccc1 [Benzoic acid],–,1.21,1.13,1.35,1.77
Cc1nc(C)nc(N2C[C@@H](C)N(c3ccnc([C@@H](C)O)n3)[C@@H](C)C2)n1,–,0.951,1.05,1.15,1.28
CCCC(CCC)C(=O)O [Valproic acid],0.788,0.847,0.87,0.883,1.56
CCCCOC(=O)c1ccc(O)cc1 [Butylparaben],–,0.848,0.85,0.756,0.258
C=CCOC(Cn1ccnc1)c1ccc(Cl)cc1Cl (stereo not given) [Imazalil],0.797,0.885,0.939,0.777,0.0667
"CC(C)CC(C)(O)C#CC(C)(O)CC(C)C (stereo not drawn) [2,4,7,9-Tetramethyl-5-decyne-4,7-diol]",–,0.987,0.919,0.966,0.295
CCNc1nc(N)nc(Cl)n1 [Deisopropylatrazine],0.898,0.991,0.951,0.879,0.243
CN(C)CCOC(c1ccccc1)c1ccccc1.Cl [Diphenhydramine hydrochloride],–,0.825,0.842,0.836,0.491
"OCC(CO)(CBr)CBr [2,2-Bis(bromomethyl)-1,3-propanediol]",–,0.999,0.961,1.01,1.07
CO[C@@H]1COCC[C@@H]1[NH2+][C@@H]1CC[C@@](C(=O)N2CCc3ncc(C(F)(F)F)cc3C2)(C(C)C)C1.O=C([O-])CCC(=O)O,–,0.901,1.1,0.9,1.08
Cc1cc(C=C2SC(=O)N(c3ccccc3)C2=O)c(C)n1-c1cccnc1,–,1.02,1.06,0.979,0.257
"N[C@@H](Cc1cc(I)c(Oc2ccc(O)c(I)c2)c(I)c1)C(=O)O [3,5,3'-Triiodothyronine]",–,0.904,1.24,2.47,2.22
CCc1cc(C2=C(C(=O)[O-])N(c3ccccc3C(F)(F)F)S(=O)(=O)c3ccccc32)cc2c1OCO2.[K+] [Fandosentan potassium salt],–,1.01,1.1,0.887,0.331
C[C@]12C[C@H](O)[C@H]3[C@@H](CCC4=CC(=O)CC[C@@]43C)[C@@H]1CC[C@@H]2C(=O)CO [Corticosterone],–,0.641,0.712,0.847,0.636
O=C(O)c1ccccc1C(c1ccc(O)cc1)c1ccc(O)cc1 [Phenolphthalin],–,1.11,1.1,0.958,0.886
Cl.Nc1ccn([C@@H]2O[C@H](CO)[C@@H](O)[C@@H]2O)c(=O)n1 [Cytarabine hydrochloride],–,0.829,0.907,0.626,0.809

Compound,Renilla luciferase signal (concentration: 0.01 uM),Renilla luciferase signal (concentration: 0.1 uM),Renilla luciferase signal (concentration: 1 uM),Renilla luciferase signal (concentration: 10 uM),Renilla luciferase signal (concentration: 100 uM)
O=C(O)c1cn(C2CC2)c2cc(N3CCNCC3)c(F)cc2c1=O [Ciprofloxacin],1.06,0.893,1.01,0.9,0.336
CCOC(=O)C(C)Oc1ccc(Oc2nc3ccc(Cl)cc3o2)cc1 (stereo not drawn) [Fenoxaprop-ethyl],0.9,0.851,1.02,1.13,1.78
Cc1ccc(C(C)C)cc1 [p-Cymene],–,1.03,0.949,1.11,1.51
COC(=O)CCCCC(=O)OC [Dimethyl adipate],–,0.854,0.917,0.874,1.11
O=C1OC(c2ccc(O)cc2)(c2ccc(O)cc2)c2ccccc21 [Phenolphthalein],–,1.1,1.09,1.15,0.0287
[Cl-].[Li+],0.945,1.03,0.97,0.953,1.14
"Nc1ccc(Nc2ccccc2)cc1 [N-Phenyl-1,4-benzenediamine]",–,0.905,0.984,0.71,0.204
CCCCCCCCOC(=O)c1cc(O)c(O)c(O)c1 [Octyl gallate],–,0.909,0.947,0.814,0.0786
Cc1cc(NC(=O)C(=O)O)cc(C)c1Oc1ccc(O)c2c1CCC2,–,1.12,1.12,0.767,1.03
CC(C)(C)c1cc(O)ccc1O [tert-Butylhydroquinone],–,0.651,0.859,0.989,0.227
CCOC(=O)C(C)Oc1ccc(Oc2cnc3cc(Cl)ccc3n2)cc1 (stereo not drawn) [Quizalofop-ethyl],1.1,0.758,0.993,0.953,1.88
COc1ccc(-c2ccc(=N)n(CCCC(=O)O)n2)cc1,0.946,0.914,0.864,0.935,1.38
Fc1ccccc1[C@@H](F)CO[C@H]1CC[C@H](Nc2[nH]cnc3nncc2-3)CC1,–,1.06,1.09,0.996,0.148
C#C[C@]1(O)CC[C@H]2[C@@H]3CCC4=CC(=O)CC[C@@H]4[C@H]3CC[C@@]21C [Norethindrone],–,0.942,0.982,0.94,0.294
CCCN(CCC)C(=O)SCC,0.911,0.898,1.09,0.918,2.92
CNCc1ccc(NC(=O)c2c[nH]c3c2C(=O)CCC3)cc1,–,0.616,0.8,0.437,0.144
Oc1cc2ccccc2c2ccccc12 [9-Phenanthrol],–,1.08,1.05,1.01,0.0207
CN(C)c1ccc(C(=C2C=CC(=[N+](C)C)C=C2)c2ccc(N(C)C)cc2)cc1.[Cl-] [Gentian Violet],–,0.155,0.0242,0.0245,0.0226
CCCC(=O)O [Butanoic acid],–,1.03,1.11,1.14,1.73

Compound,Renilla luciferase signal (concentration: 0.01 uM),Renilla luciferase signal (concentration: 0.1 uM),Renilla luciferase signal (concentration: 1 uM),Renilla luciferase signal (concentration: 10 uM),Renilla luciferase signal (concentration: 100 uM)
CCCCCCCCCC(=O)O [Decanoic acid],–,0.743,0.768,0.634,0.979
CC(=O)OC1CC(C)OC(C)O1 (stereo not given) [Dimethoxane],–,1.23,1.1,1.26,1.63
CCCCCCCCCCCCCCCCCC(=O)O [Octadecanoic acid],–,0.913,0.958,0.923,1.4
CCNc1ccccc1 [N-Ethylaniline],–,1.01,0.97,1.08,1.17
"CCCCCCCC/C=C\CCCCCCCC(=O)OC[C@@H](O)[C@H]1OC[C@H](O)[C@H]1O [Sorbitan, mono-(9Z)-9-octadecenoate]",–,1,0.88,0.863,0.85
CCCCCC(=O)O [Hexanoic acid],–,1.26,1.16,1.24,1.41
CCCCCCCC(=O)OC [Methyl octanoate],–,1.03,0.911,1.04,1.61
CCCOC(=O)NCCCN(C)C.Cl [Propamocarb hydrochloride],0.977,0.992,0.949,0.972,1.17
Cc1nc(-c2ccccn2)ncc1C(=O)Nn1cc(C)c2cc(F)ccc21,–,0.941,0.877,1.05,1.02
Cc1cc(SC2=C(O)C[C@@](CCc3ccc(N)cc3)(C(C)C)OC2=O)c(C(C)(C)C)cc1CO,–,0.926,1.01,0.952,0.324
CSC(=O)c1cccc2nnsc12 [Acibenzolar-S-methyl],0.985,1.18,1.05,1.07,1.8
CCN(CC)CCOc1ccc(C(=C(Cl)c2ccccc2)c2ccccc2)cc1.O=C(O)CC(O)(CC(=O)O)C(=O)O [Clomiphene citrate (1:1)],–,0.837,0.85,0.818,1.02
COc1c(Cl)ccc(Cl)c1C(=O)O [Dicamba],1.07,1.05,1.14,1.04,1.52
Nc1ccc(S(=O)(=O)c2ccc(N)cc2)cc1 [Dapsone],–,1.03,1.07,1.2,1.03
O=C(O)Cc1cc(I)c(Oc2cc(I)c(O)c(I)c2)c(I)c1 [Tetrac],–,1.07,1.06,1.11,1.28
O=c1ccc2ccccc2o1 [Coumarin],–,1.21,1.07,1.11,1.15
CN(C)[C@@H]1C(O)=C(C(N)=O)C(=O)[C@@]2(O)C(O)=C3C(=O)c4c(O)cccc4[C@@](C)(O)[C@H]3[C@H](O)[C@@H]12.Cl [Oxytetracycline hydrochloride],–,0.959,1.35,2.28,0.903
C=CCc1ccc(OC)c(OC)c1 [Methyleugenol],–,0.897,0.832,0.797,0.924
CC(C)(O)c1ccc(CNC(=O)c2cccnc2Oc2ccc3nonc3c2)cc1,–,0.961,0.975,0.999,0.124
